Source: PubChem
Pf growth 48h: Primary qHTS for delayed death inhibitors of the malarial parasite plastid, 48 hour incubation; 310,000 compounds, 5.9% hits; Potency, µM (titrated, usually from 28.7 µM), for inactives: at the highest dose activity change, negative = inhibition, hits mostly inhibitors; P. falciparum luciferase growth in erythrocytes, 48 h; note: potency is the fitted concentration of half-maximal effect
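Growth was read as firefly luciferase luminescence after a 48 h, 37 C, 5% CO2 exposure of compounds to reporter-bearing P. falciparum cultures (0.1% parasitemia, 2% hematocrit final) in Albumax-supplemented RPMI 1640.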
MARV entry inh: qHTS for inhibitors of binding or entry into cells for Marburg Virus | Marburg virus pseudotyped entry inhibition, cell reporter | Potency, µM (series often up to 37.8 µM), for the others: at the top dose activity change, negative = inhibition, most hits filed as inhibitors | 300,000 compounds, 1.8% hits | AID 540276, 2011; calls by dose curve; tested in HEK293 cells; note: potency is the fitted concentration of half-maximal effect
Pf growth 96h: Primary qHTS for delayed death inhibitors of the malarial parasite plastid, 96 hour incubation; Potency, µM (titrated, usually from 28.7 µM), for the others: top-dose activity change, negative = inhibition, most hits filed as inhibitors; 320,000 compounds, 6.9% hits; AID 504834, 2011; P. falciparum luciferase reporter growth, 96 h; note: potency is the fitted concentration of half-maximal effect
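P. falciparum expressing integrated firefly luciferase, in erythrocytes at 2% hematocrit, 0.05% parasitemia, incubated with compounds 96 h at 37 C, 5% CO2. Growth inhibition read as loss of luminescence; two-generation exposure targets delayed-death apicoplast inhibitors.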
Lassa entry inh: qHTS for Inhibitors of binding or entry into cells for Lassa Virus; Lassa virus pseudotype entry inhibition, cell reporter; Potency, µM (highest dose often 37.9 µM), without a hit: top-dose activity change, negative = inhibition, actives largely listed as inhibitors; 300,000 compounds, 1.2% hits; AID 540256, 2011; calls by dose curve; tested in HEK293 cells; note: potency is the fitted concentration of half-maximal effect; nearly all actives have a fitted effect of over 50% in size
HCV inh: qHTS Assay for Inhibitors of Hepatitis C Virus (HCV); Potency, µM (doses to about 41.8 µM), for inactives: top-dose activity change, negative = inhibition, usual class: inhibitors; 340,000 compounds, 3.4% hits; Huh7.5.1 HCVcc-Cre infection, luciferase reporter, 44 h; note: potency is the fitted concentration of half-maximal effect
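Cells (1,000/well) were plated 4 h before compound, then infected with HCVcc-Cre virus (~0.5 moi). After 44 h further culture, infection was read as luciferase luminescence following a 15 min substrate incubation at room temperature.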
HCMV inh: qHTS Assay for inhibitors of the human cytomegalovirus (HCMV). HFF cells, HCMV-luciferase reporter, 72 h; stronger effect = lower value. activity change, negative = inhibition, % at 57.5 µM. 410,000 compounds, 4.5% hits. AID 1259415, 2018; in the data active = activity change below about -60%; inconclusive = no clear call, values can overlap the other calls; inactive = above about -39%
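Two compound doses tested in HFFs infected with HCMV-luciferase, MOI 1 PFU/cell, 72 h at 37C. Lysate luminescence read with OneGlo; data normalized against buffer-only and 10uM Salinomycin inhibitor controls.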
* = called active by the depositor; ? = inconclusive; . = no result shown; ! = not confirmed by another sample; [ ] = dose if it differs, or a comment. Rows were chosen to be rich in hits. Some 14% of all compounds tested hit in one or more screens of this group. Unless noted, calls come from the whole dose curve; as a rule, active = well fitted inhibition curve with a large enough effect; inconclusive = small, poorly fitted or top-dose-only effect, or another doubt; inactive = no such curve, though single readings can be large or run the other way. % is set by controls: 0 for no effect and ±100 for the full control effect.

SMILES | Pf growth 48h | MARV entry inh | Pf growth 96h | Lassa entry inh | HCV inh | HCMV inh
CN1CCc2cc(O)c(O)cc2C(c2ccccc2)C1 (configuration not stated) | ? | 13µM*! | -9% | ? | ? | -25
O=C(O)c1cccc(S(=O)(=O)Nc2ccc([N+](=O)[O-])cc2O)c1 | 7% | -1% | 49% | . | 18% | -35
COC(=O)c1[nH]c2cccc(OC)c2c1NC(=O)CN1CCN(c2cccc(OC)c2)C(C)C1 (configuration not stated) | ? | ? | -14% | ? | -10% | 22
COc1cc2cc(CN(CCN3CCCC3)C(=O)Nc3ccc(F)cc3)c(=O)[nH]c2cc1OC | 9.3µM* | ? | -10% | 4% | -34% | 2
Cc1cccc(OCC(=O)Nc2cccc(OCc3cc(=O)n4cccc(C)c4n3)c2)c1 | . | . | . | 3%[46.1 µM] | . | -9
Cc1ccc(/C=N/NC(=O)Cc2ccc(O)cc2)s1 | 6% | . | 7.4µM* | . | 9% | 22
O=C(c1cc([N+](=O)[O-])ccc1N1CCOCC1)N1CCN(S(=O)(=O)c2cc(Cl)ccc2Cl)CC1 | 10µM* | 0% | ? | 14% | 3% | 4
Cc1cccc2sc(NC(=O)c3cccc(S(=O)(=O)N4CCc5ccccc54)c3)nc12 | -9% | -11% | 35% | 0% | ? | 9
CCCc1nc(SCc2cccnc2)c2c(=O)n(C)c(=O)n(C)c2n1 | 13µM* | . | ? | . | 10µM* | -27
O=C(Nc1cccc(F)c1)C1CCN(c2nc3ccccc3nc2C(F)(F)F)CC1 | . | . | . | -9%[46.1 µM] | . | -5
Cc1ccc2cc(C)c3nnc(SCC(=O)NCc4ccco4)n3c2c1 | ? | -11% | -17% | -3% | -14% | -5
Nc1nc2c(C(=O)N3CCCC3)nnn2c2ccccc12 | . | . | . | . | . | 12
Cn1c(NCc2ccccc2)nc2cnc(Nc3ccccc3Cl)cc21 | . | . | . | . | . | -9
C/C(=N\NC(=O)CNC(=O)c1ccc(F)cc1)c1ccco1 | -18% | . | ? | . | ? | -27
CCc1ccc(/C=C2/Sc3ccccc3N(CC(=O)NCC3CCCO3)C2=O)cc1 (configuration not stated) | -27% | . | ? | . | 10µM* | 11
CC1(C(=O)NCc2ccccc2)CSCC(=O)N1Cc1cccc(F)c1 (configuration not stated) | . | . | . | . | . | 43
CC(C)(C)NC(=O)[C@H]1CN(Cc2cccnc2)CCN1C[C@@H](O)C[C@@H](Cc1ccccc1)C(=O)N[C@H]1c2ccccc2C[C@H]1O | 11µM* | . | -17% | . | . | .
CCC(C)N1CCC(Oc2ccc(C(=O)NCc3ccccn3)cc2)CC1 (configuration not stated) | -10% | ? | 10µM* | 18% | 1% | -34
Cc1cccc(C)c1OCC(=O)N[C@@H](Cc1ccccc1)[C@@H](O)C[C@H](Cc1ccccc1)NC(=O)[C@H](C(C)C)N1CCCNC1=O | 3.4µM* | . | 6.7µM* | . | . | .
Cc1ccc(-c2c(C#N)c(N)n(-c3ccccc3C)c(=O)c2C#N)cc1 | . | . | . | . | . | 2
COc1ccccc1-n1cnnc1SCC(=O)NC1CCCCC1 | ? | . | -18% | . | -9% | -83*
COc1ccc(C2C(=O)N(C3CCC(C)CC3)CC(=O)N2Cc2ccc(C)cc2)cc1OC (configuration not stated) | . | . | . | -26%[46.1 µM] | . | -65*
CNC[C@@H](CC1CCCCC1)NC[C@H](CC(C)C)NCCc1cccc(C(F)(F)F)c1 | ? | . | 1.9µM* | . | ? | -99*
CSCCC(NC(=O)c1ccccc1Br)C(=O)NNC(=O)c1ccncc1 (configuration not stated) | 8% | . | -1% | . | 3% | 25
Cc1nc(N)[nH]c(=O)c1CCCNc1ccc([N+](=O)[O-])cc1 | . | ? | . | ? | -27% | -7
SMILES | Pf growth 48h | MARV entry inh | Pf growth 96h | Lassa entry inh | HCV inh | HCMV inh
O=C(NCc1ccc(Cl)cc1)c1ccc(-c2ccccc2C(F)(F)F)o1 | -7% | 11% | 0% | 5.2µM* | -4%[8.37 µM] | 32
O=C1C2C3c4ccccc4C(c4ccccc43)C2C(=O)N1c1ccncc1 (configuration not stated) | -16% | . | ? | . | ? | -64*
O=C(NCc1ccco1)c1cc2sccc2n1Cc1ccccc1 | 12µM* | 11% | 2.1µM* | -23%[14.3 µM] | ? | -11
O=C(Nc1ccc(F)cc1F)c1cc2nc3c(c(C(F)(F)F)n2n1)CCCC3 | 129% | ? | 10µM* | 2% | -12% | -32
O=C(CN1C(=O)S/C(=C\c2cccs2)C1=O)Nc1ccc(O)c(C(=O)O)c1 | -12% | . | 10µM* | . | 5% | -16
Cc1cccc(C)c1N1C(=O)c2cccc([N+](=O)[O-])c2C1=O | 6% | 21% | ? | 10% | 13% | -63*
CCOC(=O)Oc1ccc2c(c1)C(C)=CC(C)(C)N2C(=O)OCC | ? | -30% | ? | 2% | 5% | 0
O=C(COc1ccc(F)cc1)Nc1ccc(OCc2cc(=O)n3ccsc3n2)cc1 | . | 5%[46.1 µM] | . | 8%[46.1 µM] | . | -8
COC(=O)[C@@]12C[C@@H](CC(=O)N3CCN(C(=O)c4ccco4)CC3)C(=O)N(Cc3ccc4c(c3)OCO4)C1=CCC(C)(C)C2 | . | . | . | . | . | -3
C/C(=N\NC(=O)Cc1ccc(Cl)c(Cl)c1)c1cccnc1 | 4% | -13%[46.1 µM] | -24% | 0%[46.1 µM] | 3% | -26
CCCNC(=O)c1ccc(COc2ccc(Cl)cc2)o1 | 8% | . | ? | . | -17% | -7
